Only some compounds are listed: those with a hit (about 3.8% of all), similar ones and a draw of the others.
SUMO Mot1 rescue: inhibitors of SUMOylation pathway: yeast Mot1-301 growth rescue; S. cerevisiae Mot1-301 growth rescue, ATP luminescence, 38.5C; percent above DMSO median, 100 means doubled; growth rescue, % at 18.8 µM; 320,000 compounds, 1% hits; AID 2716;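 active means every valid replicate shows activation above 250% relative to neutral control wells; inactive means the rest, any valid replicate at or below 250%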;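 further: OY570 slx delta 5 strain wells were the positive control but not used for scaling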
MPTP inh: permeability transition pore inhibition. isolated mouse mitochondria, Ca2+ swelling absorbance, 30 min. inhibition, % at 10 µM. 360,000 compounds, 1.4% hits;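 active means inhibition of 50% or more, scaled per plate between neutral and stimulator controls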;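 further: 0% = DMSO wells given calcium and 100% = 1 mM EGTA wells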
FAS-TE inh: FAS thioesterase (human) inhibition | P49327 | recombinant FAS-TE, OMFH fluorogenic substrate, fluorescence endpoint | inhibition, % at 15 µM | 360,000 compounds, 0.67% hits;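 active means compounds whose normalised, plate-corrected inhibition of enzyme fluorescence in the single-dose primary screen is 50% or more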;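 further: 0% = DMSO with enzyme and 100% = substrate without enzyme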
aDG glyco act: increases alpha dystroglycan glycosylation | Pro5-aDG cells, alpha-DG glycosylation AlphaScreen (IIH6); 0% Pro5, 100% B10-LARGE cell signal | 360,000 compounds, 0.22% hits | AID 624168 | activation, % at 10 µM;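 active means activation of at least 8% versus controls, or a plate z-score of at least 8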;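 further: Pro5 are CHO cells carrying HIG-tagged alpha-DG that lacks glycosylation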
Cardio protect: protects H9c2 cardiomyocytes from peroxide injury; protection from H2O2 cell death, % at 20 µM; H2O2 injury protection, ATPLite, 2 h; AID 588492; 360,000 compounds, 0.63% hits;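 active means compounds giving at least 50% protection of heart cells from peroxide-induced death in the single-dose screen, raw or plate-pattern-corrected value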;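 further: 0% = DMSO wells with peroxide and 100% = DMSO wells without peroxide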
Yeast superoxide: caloric restriction mimetics inhibiting age-related superoxide in yeast | S. cerevisiae aged cells, superoxide DHE fluorescence; active compounds read low | superoxide response (% of plate mean), % at 10 µM | 330,000 compounds, 0.18% hits | AID 2690;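 active means superoxide response under a set limit, about three screen SD below normal, cut at about 65% in these data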;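 further: yeast aged for seven days with compound at 30 °C before DHE staining; 100% = average MFI of all compound-treated wells on the plate with controls excluded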
FAS-TE conf: confirmation of human fatty acid synthase thioesterase inhibitors. shares compounds with FAS-TE inh. recombinant FAS-TE, OMFH fluorogenic substrate, fluorescence. inhibition, % at 15 µM. 2,300 compounds, 45% hits;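 active means compounds inhibiting the enzyme by at least 50% at 15 µM in any one of the replicates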;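 further: 0% = enzyme with DMSO only and 100% = wells lacking enzyme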
* marks the source's active call; other numbers are inactive results; nt = no result given.

SMILES	SUMO Mot1 rescue	MPTP inh	FAS-TE inh	aDG glyco act	Cardio protect	Yeast superoxide	FAS-TE conf
Cc1cc(C)c2c(c1)-c1c(ssc1=S)C(C)(C)N2C(=O)CN1C(=O)c2ccccc2C1=O	-10	2	63*	-1	36	97	31
O=C(COC(=O)c1ccc([N+](=O)[O-])o1)Nc1ccc2c(c1)OC(F)(F)O2	nt	0	-2	0	36	nt	nt
C[C@@H]1CCCCO[C@H](CN(C)S(=O)(=O)c2ccc(F)cc2)[C@@H](C)CN([C@H](C)CO)C(=O)c2cc(NC(=O)Nc3ccc(C(F)(F)F)cc3)ccc2O1	nt	0	74*	0	-30	nt	8
O=C(CNC(=O)c1ccccc1F)N/N=C/c1ccc2c(c1)OCO2	-13	-3	-3	0	-2	99	nt
Cc1ccccc1C(=O)N/N=C/c1ccc([N+](=O)[O-])s1	-17	1	-6	4	-6	129	nt
Cc1c(Br)c([N+](=O)[O-])nn1CC(=O)Nc1ccc(Cc2ccncc2)cc1	0	7	68*	0	-2	115	64*
C#CCN(C[C@H]1[C@H](OC(=O)NCc2ccccc2)[C@H](OC(=O)NCc2ccccc2)C[C@@H](C(=O)OC)[C@H]1C(=O)OC)S(=O)(=O)c1ccc(C)cc1	nt	0	17	0	1	nt	nt
N#C/C(=C\c1c(N2CCC(C(N)=O)CC2)nc2ccccn2c1=O)S(=O)(=O)c1ccc(Cl)cc1	39	5	55*	0	16	106	30*
C[C@@H]1CC=C[C@H]2[C@H]1C(=O)N(Cc1ccccc1)[C@H]2c1ccoc1	34	0	2	0	5	nt	nt
CC(=O)N(Cc1ccccc1)C1CC(=O)N(Cc2ccccc2)C1=O (stereo not given)	nt	0	-10	0	-1	nt	nt
Cc1nn(-c2ccccc2)c(N2CCCC2)c1/C=N/NC(=O)c1cc(-c2ccccn2)nc2ccccc12	-9	-1	77*	0	57*	103	26
COc1ccccc1NS(=O)(=O)c1cc(NC(=O)c2ccc3ccccc3n2)ccc1Cl	9	-1	65*	0	5	111	24
COc1ccc(CNC(=O)CCS(=O)(=O)c2ccc3c(c2)oc(=O)n3C)cc1	-3	0	-3	0	-4	83	nt
COc1ccc2c(c1)[C@H]1[C@H](CO2)[C@H](c2ccccc2)[C@]2(C)C(=O)Nc3cc(OC)c(OC)cc3C(=O)N12	18	-1	36	0	-1	nt	nt
C[C@@]12C(=O)N(Cc3ccc(-c4ccccc4)cc3)CC(=O)N1[C@H](/C=C/c1ccccc1)[C@@H]1C(=O)N(c3ccccc3)C(=O)[C@@H]12	20	0	50*	0	10	99	13
CCc1ccc(NS(=O)(=O)c2c(C(=O)N3CCCCCC3)c(C)n(C)c2C)cc1	103	0	3	0	-5	78	nt
CCOC(=O)C1CCN(C(=O)c2ccc3c(=O)n4nc(Nc5cc(C)ccc5C)sc4nc3c2)CC1	9	-1	55*	0	17	99	25
Cc1ccc(S(=O)(=O)Oc2ccc(/C=C3/N=C(c4ccccc4)OC3=O)cc2)cc1	0	-1	54*	0	3	88	15
CCn1c(=O)n(CC)c2cc(N3CCCC3)c(NC(=O)c3ccc(C)c([N+](=O)[O-])c3)cc21	-11	0	13	0	20	92	nt
COc1ccc2[nH]c3c(c2c1)CCN1C(=O)C(CC(=O)NC(C)(C)C)C[C@H](C(=O)N2CCOCC2)[C@@]31CCC1CCCC1 (stereo not given in full)	nt	-2	53*	0	4	92	69*
COc1ccc(C(=O)N2CCN(CCc3ccccc3)CC2)cc1[N+](=O)[O-]	-10	1	87*	0	-3	115	90*
CN(Cc1ccccc1)C(=O)c1ccc(NC(=O)Cc2ccc(NC(=O)C3CCN(S(=O)(=O)c4cccc([N+](=O)[O-])c4)CC3)cc2)cc1	nt	2	68*	0	-22	nt	19
CNc1nc(Nc2ccc(C(=O)OC)cc2)c2sccc2n1	nt	1	0	0	2	nt	nt
Oc1cccc2cnccc12	34	1	-5	0	-1	100	nt
O=C(Nc1nc(-c2ccc(S(=O)(=O)N3CCCC3)cc2)cs1)c1ccco1	1	0	70*	0	15	111	65*
SMILES	SUMO Mot1 rescue	MPTP inh	FAS-TE inh	aDG glyco act	Cardio protect	Yeast superoxide	FAS-TE conf
CCCCCCCCC(c1nc2ccccc2[nH]1)N1CCN=C1c1cc2ccccc2[nH]1 (stereo not given)	nt	13	-88	0	-14	nt	nt
CCC(C(=O)Nc1ccc(OC)c(Cl)c1)c1ccccc1 (stereo not given)	nt	2	14	0	-3	89	nt
CCOc1cccc(-c2c(C(=O)N/N=C(\C)c3ccncc3)nnn2-c2nonc2N)c1	23	-1	-3	1	10	104	nt
CN(CCCS(=O)(=O)[O-])c1ccc(/C=C/c2ccc3ccccc3[n+]2C)cc1	2	3	-5	0	-11	90	nt
N#C/C(=C\c1c(N2CCN(Cc3ccccc3)CC2)nc2ccccn2c1=O)S(=O)(=O)c1ccccc1	-5	0	56*	0	7	95	13
CCOC(=O)c1nn(-c2ccc(F)cc2)c(=O)c(C#N)c1C	-14	0	6	0	3	99	nt
CC(CN1C(C)CCCC1C)OC(=O)c1ccc(F)cc1 (stereo not given)	-15	0	1	0	-2	98	nt
Cc1nn(Cc2ccc([N+](=O)[O-])cc2)c(=O)n1N(C)c1ncc(C(F)(F)F)cc1Cl	206	-4	79*	0	3	98	65*
C[C@H](NC(=O)C1CCN(S(=O)(=O)c2ccccc2)CC1)C(=O)NCc1ccc(Cl)c(Cl)c1	-3	1	52*	0	-12	109	46*
Cc1ccc(NC(=O)N(Cc2ccc3c(c2)OCO3)Cc2cc3cc4c(cc3[nH]c2=O)OCCO4)cc1	6	0	75*	0	14	97	26
Cc1ccc(N2C(=O)C3CC(c4ccccc4)=C4C5C=CC(C6C(=O)N(c7ccc(C)cc7)C(=O)C56)C4C3C2=O)cc1 (stereo not given)	23	-2	85*	1	17	103	9
CCOc1cc(/C=C2\N=C(SC)SC2=O)cc([N+](=O)[O-])c1OC(C)=O	-17	23	3	0	-20	111	nt
CCCCCCOc1ccc(C(=O)O)cc1	-1	0	-3	0	-2	103	nt
CCN(CC)CCN(C(=O)c1ccc2ccccc2c1)c1nc2cc3c(cc2s1)OCO3	-12	2	28	0	-6	93	nt
CCN1CCN(C(=O)c2cc(COc3c(C)cccc3C)on2)CC1	-4	1	-6	0	0	112	nt
